In PubChem BioAssay AID1159580 (chemical genetic matrix, 2015):
The whole screen tested about 5,500 compounds, of which about 2,000 (36%) were called active. About 18% were inconclusive and are not listed. Cut-off read from the data, not from the text of the source: active = normalized growth mostly below about 0.91 (no sharp cut-off); inconclusive = no clear call, values can overlap the other calls; inactive = mostly above about 0.92. The list shows a part of the results.

Assay: chemical genetic growth profiling, strain panel (AID 1159580);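 note: tested at 20 µM; growth read once vehicle control cultures reached saturation at 30 °C; 1 = growth at the plate median or of vehicle wells; lower values mean less growth of the strain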
Details: S. cerevisiae deletion strains, growth OD
[1] = locus YHR030C, strain SLT2, stronger effect = lower value
[2] = locus YHR079C, strain IRE1, stronger effect = lower value
[3] = locus YJL095W, strain BCK1, stronger effect = lower value
[4] = locus YJR066W, strain TOR1, stronger effect = lower value
[5] = locus YLR113W, strain HOG1, stronger effect = lower value
[6] = locus YNL183C, strain NPR1, stronger effect = lower value
[7] = locus YOR231W, strain MKK1, stronger effect = lower value
[8] = locus YPL256C, strain CLN2, stronger effect = lower value

Measured: normalized growth

CCN(CC)C(=O)c1ccc(O)c(OC)c1
inactive: locus YAL013W, strain DEP1, stronger effect = lower value 1.01 | locus YAL040C, strain CLN3, stronger effect = lower value 1.05 | locus YCL061C, strain MRC1 (second series), stronger effect = lower value 1 | locus YDR363W, strain ESC2, stronger effect = lower value 1.01 | locus YER002W, strain NOP16, stronger effect = lower value 1.03 | [1] 0.964 | [2] 0.997 | [3] 1 | [4] 0.957 | [5] 0.99 | locus YNL175C, strain NOP13, stronger effect = lower value 1.01 | [6] 0.938 | locus YNL197C, strain WHI3, stronger effect = lower value 0.999 | locus YNL224C, strain SQS1, stronger effect = lower value 1.01 | locus YNL322C, strain KRE1, stronger effect = lower value 1.03 | locus YOR083W, strain WHI5 (second series), stronger effect = lower value 1.01 | [7] 0.985 | [8] 0.975

CCOc1ccc(C(=O)c2ccc(OC)c(O)c2O)cc1
active: locus YDR195W, strain ref2 1.15 [resistant] | locus YER155C, strain BEM2 (second series), stronger effect = lower value 0.842 | locus YMR058W, strain fet3, stronger effect = lower value 0.818 | locus YNL209W, strain ssb2, stronger effect = lower value 0.909 | locus YPL051W, strain arl3, stronger effect = lower value 0.878
inactive: locus YAL021C, strain ccr4, stronger effect = lower value 0.958 | locus YAL026C, strain drs2, stronger effect = lower value 0.966 | locus YAL030W, strain snc1, stronger effect = lower value 1.02 | locus YBL061C, strain skt5, stronger effect = lower value 0.994 | locus YBR009C, strain hhf1, stronger effect = lower value 0.962 | locus YBR023C, strain chs3, stronger effect = lower value 0.977 | locus YBR171W, strain sec66, stronger effect = lower value 1.02 | locus YBR231C, strain swc5, stronger effect = lower value 0.939 | locus YBR279W, strain paf1, stronger effect = lower value 0.973 | locus YCL011C, strain gbp2, stronger effect = lower value 0.991 | locus YCL016C, strain dcc1, stronger effect = lower value 0.973 | locus YCL061C, strain MRC1, stronger effect = lower value 0.993 | locus YCL069W, strain vba3, stronger effect = lower value 1.01 | locus YCR088W, strain abp1, stronger effect = lower value 1.02 | locus YDL005C, strain med2, stronger effect = lower value 1.05 | locus YDL040C, strain nat1, stronger effect = lower value 1.01 | locus YDR001C, strain nth1, stronger effect = lower value 1.03 | locus YDR069C, strain doa4, stronger effect = lower value 0.974 | locus YDR137W, strain rgp1, stronger effect = lower value 0.913 | locus YDR159W, strain sac3, stronger effect = lower value 1.05 | locus YDR297W, strain sur2, stronger effect = lower value 1.01 | locus YDR334W, strain swr1, stronger effect = lower value 1.02 | locus YDR335W, strain msn5, stronger effect = lower value 0.993 | locus YDR392W, strain spt3, stronger effect = lower value 0.795 | locus YEL003W, strain gim4, stronger effect = lower value 0.964 | locus YEL037C, strain rad23, stronger effect = lower value 1.01 | locus YEL061C, strain CIN8 (second series), stronger effect = lower value 1.02 | locus YER015W, strain faa2, stronger effect = lower value 0.934 | locus YER016W, strain bim1, stronger effect = lower value 1.01 | locus YER111C, strain swi4, stronger effect = lower value 1.03 | locus YFR010W, strain ubp6, stronger effect = lower value 1.01 | locus YGL167C, strain pmr1, stronger effect = lower value 0.997 | locus YGL173C, strain kem1, stronger effect = lower value 0.999 | locus YGL227W, strain vid30, stronger effect = lower value 1.03 | locus YGL240W, strain doc1, stronger effect = lower value 0.982 | locus YGL253W, strain hxk2, stronger effect = lower value 1 | locus YHR013C, strain ard1, stronger effect = lower value 0.961 | locus YHR027C, strain rpn1, stronger effect = lower value 1.01 | [1] 0.892 | [2] 0.913 | locus YHR142W, strain chs7, stronger effect = lower value 0.963 | locus YJL092W, strain hpr5, stronger effect = lower value 1.02 | locus YJL095W, strain BCK1 (second series), stronger effect = lower value 0.987 | [3] 0.923 | locus YJL115W, strain asf1, stronger effect = lower value 1.04 | locus YJL129C, strain trk1, stronger effect = lower value 1.04 | locus YJL154C, strain vps35, stronger effect = lower value 1.03 | locus YJL164C, strain tpk1, stronger effect = lower value 0.964 | locus YJL166W, strain qcr8, stronger effect = lower value 0.959 | locus YJL187C, strain SWE1, stronger effect = lower value 1 | [4] 0.826 | locus YKL160W, strain elf1, stronger effect = lower value 0.951 | locus YKR026C, strain gcn3, stronger effect = lower value 1.03 | locus YKR091W, strain srl3, stronger effect = lower value 1.02 | locus YLL001W, strain dnm1, stronger effect = lower value 0.981 | locus YLL026W, stronger effect = lower value 1.03 | locus YLL041C, strain sdh2, stronger effect = lower value 1.01 | locus YLR027C, strain aat2, stronger effect = lower value 0.986 | [5] 0.953 | locus YLR221C, strain rsa3, stronger effect = lower value 0.977 | locus YLR258W, strain gsy2, stronger effect = lower value 1 | locus YLR262C, strain YPT6 (second series), stronger effect = lower value 0.875 | locus YLR320W, strain mms22, stronger effect = lower value 0.949 | locus YLR342W, strain FKS1, stronger effect = lower value 0.958 | locus YLR357W, strain rsc2, stronger effect = lower value 0.949 | locus YLR370C, strain arc18, stronger effect = lower value 1.02 | locus YLR384C, strain iki3, stronger effect = lower value 1.02 | locus YML120C, strain ndi1, stronger effect = lower value 0.997 | locus YMR125W, strain sto1, stronger effect = lower value 1.02 | locus YMR129W, stronger effect = lower value 1.01 | locus YMR205C, strain PFK2, stronger effect = lower value 1.01 | locus YMR231W, strain pep5, stronger effect = lower value 0.992 | locus YNL071W, strain lat1, stronger effect = lower value 0.972 | [6] 0.866 | locus YNL248C, strain rpa49, stronger effect = lower value 1.03 | locus YNL322C, strain KRE1 (second series), stronger effect = lower value 1.03 | locus YNR049C, strain mso1, stronger effect = lower value 1.06 | locus YOR001W, strain rrp6, stronger effect = lower value 0.996 | locus YOR070C, strain gyp1, stronger effect = lower value 0.989 | locus YOR080W, strain dia2, stronger effect = lower value 1.04 | locus YOR083W, strain WHI5, stronger effect = lower value 0.953 | locus YOR106W, strain vam3, stronger effect = lower value 0.892 | [7] 0.94 | locus YOR265W, strain rbl2, stronger effect = lower value 1.01 | locus YOR270C, strain vph1, stronger effect = lower value 0.918 | locus YOR290C, strain snf2, stronger effect = lower value 0.955 | locus YPL078C, strain atp4, stronger effect = lower value 0.957 | locus YPL106C, strain sse1, stronger effect = lower value 0.957 | locus YPL240C, strain hsp82, stronger effect = lower value 1.01 | [8] 0.954
